KCNQ2 inh – rat KCNQ2 potassium channel inhibitors, primary screen, cell-based, CHO-K1, FluxOR thallium flux, B-score; B-score at 10 µM; 310,000 tested, 1.1% active; Potassium voltage-gated channel subfamily KQT member 2 (Rattus norvegicus), O88943; 20 min; stronger effect = lower value;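 active = fluorescence ratio B-score at most minus 3 library SDs, with starting brightness B-score within 2 library SDs, cut at about -5.5 in these data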
KCNQ2 pot – potentiators of rat KCNQ2 potassium channel; Potassium voltage-gated channel subfamily KQT member 2 (Rattus norvegicus), O88943; CHO-K1 KCNQ2, FluxOR thallium flux fluorescence; stronger effect = higher value; B-score at 10 µM; 310,000 tested, 0.54% active;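 active = fluorescence ratio B-score at least 3 SD of library B-scores, with initial fluorescence B-score within 3 of them, cut at about 5.3 in these data; same plate scores as AID 2156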;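 also: B-score of peak minus minimum over baseline fluorescence ratio after K+ and Tl+ stimulus; positive B-score means potentiation of KCNQ2 with more thallium influx and brighter signal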
Kir21 conf inh – mouse Kir2.1 channel blockers, retest, confirmation, cell-based, FluxOR thallium flux, duplicate | shares compounds with KCNQ2 pot | Kir2.1-expressing cells, FluxOR thallium flux fluorescence; stronger effect = lower value | Tl flux remaining, % of negative control (stronger effect = lower value), % at 10 µM | 2,300 tested, 41% active;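 active = Primary-screen hit whose thallium flux fell at least 3 control SD below untreated wells in both duplicates, with normal baseline fluorescence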;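 also: 0% = blank wells without stimulus and 100% = stimulated no-compound controls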
HEK293 Tl flux – parental HEK293 activity in Kir2.1 inhibitor counter-screen; shares compounds with KCNQ2 pot; parental HEK293 cells, FluxOR thallium flux fluorescence; 0% = unstimulated blank wells; FluxOR signal as % of negative control (100 = no effect), % at 10 µM; 2,300 tested, 19% active;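 active = dye signal at least 3 control SD above or below untreated wells in both duplicates, raw fluorescence within 3, either direction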;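 also: percent is based on the flux ratio of peak minus minimum fluorescence over baseline F0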
CHO-K1 ctr – nonspecific thallium flux increase in parental CHO-K1, confirmation, counter-screen for KCNQ2 potentiator project, cell-based, FluxOR thallium flux, duplicate; shares compounds with KCNQ2 pot; activity increase over 3SD of controls, % at 10 µM; 1,200 tested, 43% active; parental CHO-K1 cells, FluxOR thallium flux fluorescence; zero = vehicle mean+3SD, 100% = vehicle-minus-blank window;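 active = signal rise of at least 3 SD above the untreated control mean, in both duplicate wells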;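 also: counter screen of KCNQ2 potentiator hits so any rise reflects channel-independent effects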
KCNQ1 sel pot – human KCNQ1 channel potentiation off-target, confirmation, selectivity assay for KCNQ2 potentiator project, cell-based, CHO, FluxOR thallium flux. shares compounds with KCNQ2 pot. CHO KCNQ1 stable, FluxOR thallium flux fluorescence; beyond 3SD, as % of vehicle-control signal. activation over 3SD threshold, % at 10 µM. 1,200 tested, 28% active. AID 2283, 2010;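 active = fluorescence ratio rise of at least 3 SD of vehicle wells above their mean, in both replicate wells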;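 also: 0% = vehicle mean plus 3 SD and 100% = vehicle minus unstimulated blank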
KCNQ2 pot confirm – rat KCNQ2 channel potentiators, confirmation, cell-based, CHO, FluxOR thallium flux, duplicate | shares compounds with KCNQ2 pot | CHO-KCNQ2 cells, FluxOR thallium flux fluorescence | potentiation, less the hit threshold, % at 10 µM | 1,200 tested, 68% active;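 active = fluorescence ratio rising 3 SD or more over the vehicle control mean in both replicates, plus primary screen hit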;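 also: peak minus minimum thallium fluorescence divided by baseline after K/Tl stimulus; 0% = vehicle mean plus 3 SD and 100% = vehicle minus unstimulated blank difference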
Kir2-1 sel – mouse Kir2.1 channel activation off-target, confirmation, selectivity assay for KCNQ2 potentiator project, cell-based, HEK293, FluxOR thallium flux; shares compounds with KCNQ2 pot; HEK293 Kir2.1, FluxOR thallium flux fluorescence; activity over 3SD threshold, % at 10 µM; 1,200 tested, 2% active; AID 2345, 2010;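 active = fluorescence ratio rise of at least 3 SD above the vehicle-control mean, seen in both replicates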;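 also: 0% = vehicle mean plus 3 SD and 100% = vehicle minus no-stimulus blank window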
KCNQ2 W236L MoA – potentiators of retigabine-insensitive KCNQ2 W236L, mechanism study for KCNQ2 potentiator project, cell-based, rat KCNQ2 W236L, CHO, automated patch clamp | shares compounds with KCNQ2 pot | automated patch clamp current | current increase over 3SD of negative controls (%), stronger effect = higher value, % at 25 µM | 940 tested, 10% active | AID 2558, 2010;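 active = current increase at least 3 SD of the untreated controls above them in both duplicate recordings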
* = called active by the depositor; i = inactive; · = no result shown. Rows were chosen to be rich in hits. Some 1.6% of all compounds tested hit in one or more screens of this group.

SMILES	KCNQ2 inh	KCNQ2 pot	Kir21 conf inh	HEK293 Tl flux	others
O=C(NCCCCNC(=O)c1ccccc1Br)c1ccccc1Br	i	·	·	·
CC1(C)CC(=O)C(N=Nc2ccc(-c3ccccc3)cc2)=C(O)C1	i	·	·	·
Cc1sc2nc(CSc3ccccc3)nc(N3CCC(C(N)=O)CC3)c2c1C	i	1.4	·	·
C=CCSc1ccccc1C(=O)Nc1ncn[nH]1	i	·	·	·
CCOC(=O)CC1=NN(c2ccccc2)C(=O)/C1=C\c1ccc(OC)cc1OC	i	1.5	·	·
Cc1cccc(N2CCN(C(=O)N3CCCCC3)CC2)c1C	i	·	·	·
O=C(NCCSc1ncc(-c2ccc(F)cc2)[nH]1)c1ccc2c(c1)OCO2	i	·	·	·
CC(C)OCCCNC(=O)C1CC(=O)N(CCc2ccccc2)C1 (stereo unspecified)	i	·	·	·
Oc1c(Br)cc(Br)cc1/C=N/c1nc2c(s1)CCCC2	i	8.7*	i	i	CHO-K1 ctr=48*;KCNQ1 sel pot=-6;KCNQ2 pot confirm=26*;Kir2-1 sel=-46;KCNQ2 W236L MoA=4.4%*
CCOc1ccccc1CNn1cnnc1	i	1.5	·	·
COc1ccccc1/C=C/C(=O)Nc1nc(N)n(-c2ccccc2)n1	i	0.54	·	·
CN(C)c1ccc(C(=O)c2ccc(O)cc2O)cc1	i	0.06	i	i
O=C(CCCN1CCC(O)(c2ccc(Cl)cc2)CC1)c1ccc(F)cc1	i	·	34%*	i
Cc1nn(C)c(C(=O)NC(=S)Nc2ccccc2Br)c1Cl	i	6.8*	i	216%*	CHO-K1 ctr=0;KCNQ1 sel pot=-8;KCNQ2 pot confirm=55*;Kir2-1 sel=-20;KCNQ2 W236L MoA=i
Cc1nc(-c2ccc(Cl)cc2)sc1C1(C)CC(c2cccc(F)c2)=NO1 (stereo unspecified)	i	·	·	·
CCCCN1C(=O)/C(=C2\SC(N3CCCCC3)=NC2=O)c2ccccc21	i	0.48	·	·
O=C(Cn1nc(C(=O)O)c2ccccc2c1=O)Nc1ccccc1C(F)(F)F	i	·	·	·
CCN(CC)c1ccc(CN(C(=O)c2cccs2)C2CCS(=O)(=O)C2)cc1 (stereo unspecified)	i	·	·	·
CC(=O)N(CC(C)(C)CC=C(C)C)c1ccccc1	i	·	54%*	i
Cc1cccc(NC(=O)C2CC3CCC2C3)c1C (stereo unspecified)	i	6.9*	i	i	CHO-K1 ctr=-23;KCNQ1 sel pot=-14;KCNQ2 pot confirm=14*;Kir2-1 sel=-29;KCNQ2 W236L MoA=i
C=CCOc1ccc(/C=C/C(=O)OCC(=O)N(C)C2CCS(=O)(=O)C2)cc1 (stereo unspecified)	i	·	·	·
CN(C)CCN(Cc1ccccc1)C(=O)[C@H](Cc1ccccc1)N1C(=O)c2ccccc2C1=O	i	0.91	69%*	i
CCN(c1ccccc1)S(=O)(=O)c1ccc(C(=O)Nc2ncccc2O)cc1	i	·	·	·
c1ccc(Cc2ccc(OCCCNC3CCCC3)cc2)cc1	i	0.67	44%*	i
CCCNCc1cc(Br)ccc1OCC(=O)NCCc1ccccc1	i	0.72	·	·
SMILES	KCNQ2 inh	KCNQ2 pot	Kir21 conf inh	HEK293 Tl flux	others
Cc1ccc(C2C(/C=C3/SC(=S)NC3=O)=C(c3cccs3)Oc3ccccc32)cc1 (stereo unspecified)	i	5.8*	i	i	CHO-K1 ctr=-14;KCNQ1 sel pot=-9;KCNQ2 pot confirm=-9;Kir2-1 sel=-36
Cc1ccc(C(C)NC(=O)c2cccs2)cc1 (stereo unspecified)	i	1.8	·	·
C=CCc1c(Cl)nc(C)nc1NCc1ccccc1	i	0.61	·	·
O=C(COc1ccccc1Cl)NCC(c1cccs1)N1CCOCC1 (stereo unspecified)	i	·	·	·
CC(=O)N1CCc2cc(S(=O)(=O)CCC(=O)NCCc3ccc(Cl)cc3)ccc21	i	0.34	·	·
CCOc1ccc(N2CC(C(=O)Nc3ccc(S(=O)(=O)Nc4nccs4)cc3)CC2=O)cc1 (stereo unspecified)	i	·	·	·
CCOCCCn1c(=S)[nH]c2cc(C(=O)NC3CCCC(C)C3C)ccc2c1=O (stereo unspecified)	i	·	·	·
CCN(CC)CCCNc1nc2ccccc2c2nc(-c3ccncc3)nn12	i	0.98	·	·
CCOc1ccccc1N1CCN(C(=O)c2cccs2)CC1	i	0.56	·	·
CCCc1cc(=O)oc2cc(OCC(=O)NCCCN3CCOCC3)ccc12	i	·	·	·
CCOc1ccc(CN2CCC(Cc3ccccc3)CC2)cc1	i	0.4	41%*	i
CC(C)(C)n1nnnc1C(c1cccc(C#N)c1)N1CCC(Cc2ccccc2)CC1 (stereo unspecified)	i	0.94	·	·
CCNCCC(CCC(C)C)c1ccc2c(c1)OCO2 (stereo unspecified)	i	0.75	·	·
CCOc1cc(C(c2c(C)[nH][nH]c2=O)c2c(C)[nH][nH]c2=O)ccc1OCc1ccc([N+](=O)[O-])cc1	i	·	i	i
COC(=O)CN(c1nc(C)cc(OC)n1)S(=O)(=O)c1ccc(C)cc1	i	2.2	·	·
CN(CC(=O)Nc1ccc(Cl)cc1)C(=O)Cn1[nH]c(=O)c2ccccc2c1=O	i	·	·	·
O=C(NNc1c([N+](=O)[O-])cc(C(F)(F)F)cc1[N+](=O)[O-])c1ccco1	i	0.1	·	·
C=CCn1c(COc2ccccc2)nnc1SCc1ccc(C#N)cc1	i	·	45%*	69%*

Source: PubChem
